# Reference: PubChem BioAssay (NCI)
# This is part of a sample that, as a whole, favours compounds with a hit. Of some 79,000 tested, about 15% had one in any assay. A number with no mark means an inactive call. Activity calls are given as the source filed them. Rule as the data show it: active = growth inhibition above about 70%; inactive = the rest.
# Assays:
# [1] = NCI Yeast Anticancer Drug Screen. Data for the rad52 strain (AID 147);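 also: 0% = growth of vehicle-treated control cultures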; conditions: S. cerevisiae rad52 mutant growth inhibition, stronger effect = higher value
# How it was run: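 Growth of repair-deficient yeast cells was compared between compound-treated and vehicle-treated cultures to give percent inhibition.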
# [2] = NCI Yeast Anticancer Drug Screen. Data for the wt1 strain (AID 149);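 also: 0% = growth of vehicle-treated wt1 cultures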; conditions: S. cerevisiae wt1 strain (SPY 50644) growth inhibition, stronger effect = higher value
# How it was run: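 Using yeast strain wt1, compound-induced growth inhibition was determined against vehicle-treated cultures.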
# [3] = NCI Yeast Anticancer Drug Screen. Data for the rad50EPP+ strain (AID 151);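 also: 0% = growth of vehicle-treated control cultures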; conditions: S. cerevisiae rad50 mutant strain, stronger effect = higher value
# How it was run: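 Measured: growth inhibition of rad50EPP+ yeast. Reference: vehicle-treated controls. Screen uses strains with defined genetic alterations in DNA damage repair or cell cycle control.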
# [4] = NCI Yeast Anticancer Drug Screen. Data for the rad50 strain (AID 155);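 also: 0% = growth of vehicle-only cultures of the same strain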; conditions: S. cerevisiae rad50 strain growth inhibition, stronger effect = higher value
# How it was run: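 Relative growth inhibition (compound vs vehicle) was measured in yeast with a defined repair-gene alteration.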
# [5] = NCI Yeast Anticancer Drug Screen. Data for the mec2-1 strain (AID 157); conditions: S. cerevisiae mec2-1 strain, stronger effect = higher value
# How it was run: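 Compounds were applied to mec2-1 yeast cells. Their growth was then compared with that of vehicle-treated cultures to give growth inhibition.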
# [6] = NCI Yeast Anticancer Drug Screen. Data for the rad14 strain (AID 159);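 also: 0% = growth of vehicle-treated control cultures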; conditions: S. cerevisiae rad14 strain growth inhibition, stronger effect = higher value
# How it was run: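 Screen for anticancer potential: a yeast strain altered in DNA damage repair is grown with compound, and reduced growth is quantified against vehicle controls.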
# [7] = NCI Yeast Anticancer Drug Screen. Data for the sgs1 mgt1 strain (AID 161);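 also: 0% = growth of cultures given vehicle only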; conditions: S. cerevisiae sgs1 mgt1 strain, stronger effect = higher value
# How it was run: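 Percent growth inhibition was derived by comparing compound-exposed mutant yeast with vehicle-exposed cultures. The strain carries alterations in DNA damage repair.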
# [8] = NCI Yeast Anticancer Drug Screen. Data for the CLN2oe strain (AID 163);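 also: 0% = growth of vehicle-only control cultures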; conditions: S. cerevisiae CLN2oe strain, stronger effect = higher value
# How it was run: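 Cells of an engineered yeast line with disturbed cell-cycle regulation are treated with compound. Inhibition of growth is then calculated relative to the vehicle-treated reference.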
# [9] = NCI Yeast Anticancer Drug Screen. Data for the cln2 rad14 strain (AID 165);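 also: 0% = growth equal to vehicle treated cultures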; conditions: S. cerevisiae cln2 rad14 strain, stronger effect = higher value
# How it was run: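 Strain: cln2 rad14 yeast, altered in cell cycle control and DNA damage repair. Read-out: growth inhibition vs vehicle.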
# [10] = NCI Yeast Anticancer Drug Screen. Data for the bub3 strain (AID 167); conditions: S. cerevisiae bub3 mutant strain, stronger effect = higher value
# How it was run: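 Screening used yeast with an engineered genetic alteration affecting cell cycle control. Compound-exposed cultures were compared with vehicle cultures, and reduced growth was taken as inhibition.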
# [11] = NCI Yeast Anticancer Drug Screen. Data for the wt2 strain (AID 169);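 also: 0% = growth of vehicle-treated yeast cultures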; conditions: S. cerevisiae wt2 strain growth inhibition, stronger effect = higher value
# How it was run: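 Growth of compound-treated yeast is measured and expressed as inhibition relative to vehicle-only controls.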
# [12] = NCI Yeast Anticancer Drug Screen. Data for the mlh1 strain (AID 171);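 also: 0% = growth of vehicle-treated control cultures of the same strain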; conditions: S. cerevisiae mlh1 strain growth inhibition, stronger effect = higher value
# How it was run: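 Test agents were incubated with yeast bearing a defined DNA damage repair or cell cycle control alteration; values are growth inhibition normalised to vehicle-treated cultures.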
# [13] = NCI Yeast Anticancer Drug Screen. Data for the sgs1 strain (AID 173);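 also: 0% = growth of vehicle-only control cultures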; conditions: S. cerevisiae sgs1 mutant, stronger effect = higher value
# How it was run: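 Strain with an altered DNA repair or cell cycle pathway exposed to compound. Growth then measured. Value = inhibition versus vehicle control.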
# [14] = NCI Yeast Anticancer Drug Screen. Data for the mlh1 rad18 strain (AID 175); conditions: S. cerevisiae mlh1 rad18 strain growth inhibition, stronger effect = higher value
# How it was run: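 A repair-deficient yeast strain is exposed to test compound, and growth is scored relative to vehicle-treated controls.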
# [15] = NCI Yeast Anticancer Drug Screen. Data for the rad18 strain (AID 177); conditions: S. cerevisiae rad18 mutant growth inhibition, stronger effect = higher value
# How it was run: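 DNA-repair-defective yeast; compound treatment; growth inhibition scored against vehicle.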
# [16] = NCI Yeast Anticancer Drug Screen. Data for the mgt1 strain (AID 153); conditions: S. cerevisiae mgt1 mutant growth inhibition, stronger effect = higher value
# How it was run: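 Compounds were applied to mgt1 mutant yeast, and growth was then compared against vehicle-treated control cultures to give percent inhibition.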
# [17] = at 5.0 µM (retest, dose inferred, filed as 0.5)
# [18] = at 50.0 µM (retest, dose inferred, filed as 5.0)
compound,measurement,setting,value
O=c1c2ccccc2nc(-c2ccc(Cl)cc2)n1O,growth inhibition,[1]; at 1.2 µM,81% (active)
same,growth inhibition,[1]; at 3.7 µM,95% (active)
same,growth inhibition,[1]; at 11.0 µM,96% (active)
same,growth inhibition,[1]; at 33.0 µM,96% (active)
same,growth inhibition,[1]; at 100.0 µM,94% (active)
same,growth inhibition,[2]; at 1.2 µM,61%
same,growth inhibition,[2]; at 3.7 µM,89% (active)
same,growth inhibition,[2]; at 11.0 µM,96% (active)
same,growth inhibition,[2]; at 33.0 µM,96% (active)
same,growth inhibition,[2]; at 100.0 µM,96% (active)
same,growth inhibition,[3]; at 1.2 µM,47%
same,growth inhibition,[3]; at 3.7 µM,85% (active)
same,growth inhibition,[3]; at 11.0 µM,91% (active)
same,growth inhibition,[3]; at 33.0 µM,91% (active)
same,growth inhibition,[3]; at 100.0 µM,90% (active)
same,growth inhibition,[4]; at 1.2 µM,80% (active)
same,growth inhibition,[4]; at 3.7 µM,93% (active)
same,growth inhibition,[4]; [17],28%
same,growth inhibition,[4]; at 11.0 µM,96% (active)
same,growth inhibition,[4]; at 33.0 µM,95% (active)
same,growth inhibition,[4]; [18],98% (active)
same,growth inhibition,[4]; at 50.0 µM,97% (active)
same,growth inhibition,[4]; at 100.0 µM,95% (active)
same,growth inhibition,[5]; at 1.2 µM,50%
same,growth inhibition,[5]; at 3.7 µM,56%
same,growth inhibition,[5]; [17],10%
same,growth inhibition,[5]; at 11.0 µM,83% (active)
same,growth inhibition,[5]; at 33.0 µM,84% (active)
same,growth inhibition,[5]; [18],97% (active)
same,growth inhibition,[5]; at 50.0 µM,96.7% (active)
same,growth inhibition,[5]; at 100.0 µM,88% (active)
same,growth inhibition,[6]; at 1.2 µM,98% (active)
same,growth inhibition,[6]; at 3.7 µM,98% (active)
same,growth inhibition,[6]; at 11.0 µM,98% (active)
same,growth inhibition,[6]; at 33.0 µM,98% (active)
same,growth inhibition,[6]; at 100.0 µM,98% (active)
same,growth inhibition,[7]; [17],46%
same,growth inhibition,[7]; [18],98% (active)
same,growth inhibition,[7]; at 50.0 µM,96.7% (active)
same,growth inhibition,[8]; at 1.2 µM,21%
same,growth inhibition,[8]; at 3.7 µM,26%
same,growth inhibition,[8]; at 11.0 µM,66%
same,growth inhibition,[8]; at 33.0 µM,73% (active)
same,growth inhibition,[8]; at 100.0 µM,71% (active)
same,growth inhibition,[9]; [17],-23%
same,growth inhibition,[9]; [18],84% (active)
same,growth inhibition,[9]; at 50.0 µM,87.8% (active)
same,growth inhibition,[10]; at 1.2 µM,62%
same,growth inhibition,[10]; at 3.7 µM,75% (active)
same,growth inhibition,[10]; [17],23%
same,growth inhibition,[10]; at 11.0 µM,78% (active)
same,growth inhibition,[10]; at 33.0 µM,82% (active)
same,growth inhibition,[10]; [18],97% (active)
same,growth inhibition,[10]; at 50.0 µM,87.5% (active)
same,growth inhibition,[10]; at 100.0 µM,72% (active)
same,growth inhibition,[11]; at 1.2 µM,92% (active)
same,growth inhibition,[11]; at 3.7 µM,96% (active)
same,growth inhibition,[11]; at 11.0 µM,96% (active)
same,growth inhibition,[11]; at 33.0 µM,96% (active)
same,growth inhibition,[11]; at 100.0 µM,96% (active)
same,growth inhibition,[12]; at 1.2 µM,72% (active)
same,growth inhibition,[12]; at 3.7 µM,90% (active)
same,growth inhibition,[12]; at 11.0 µM,93% (active)
same,growth inhibition,[12]; at 33.0 µM,92% (active)
same,growth inhibition,[12]; at 100.0 µM,94% (active)
same,growth inhibition,[13]; at 1.2 µM,96% (active)
same,growth inhibition,[13]; at 3.7 µM,96% (active)
same,growth inhibition,[13]; at 11.0 µM,97% (active)
same,growth inhibition,[13]; at 33.0 µM,96% (active)
same,growth inhibition,[13]; at 100.0 µM,95% (active)
same,growth inhibition,[14]; [17],48%
same,growth inhibition,[14]; [18],98% (active)
same,growth inhibition,[14]; at 50.0 µM,96.1% (active)
same,growth inhibition,[15]; at 1.2 µM,94% (active)
same,growth inhibition,[15]; at 3.7 µM,96% (active)
same,growth inhibition,[15]; at 11.0 µM,97% (active)
same,growth inhibition,[15]; at 33.0 µM,96% (active)
same,growth inhibition,[15]; at 100.0 µM,95% (active)
CC1=CC(=O)C=CC1=Nc1cc(Cl)c(O)c(Cl)c1,growth inhibition,[1]; at 1.2 µM,-39%
same,growth inhibition,[1]; at 3.7 µM,-29%
same,growth inhibition,[1]; at 11.0 µM,7%
same,growth inhibition,[1]; at 33.0 µM,66%
same,growth inhibition,[1]; at 100.0 µM,92% (active)
same,growth inhibition,[2]; at 1.2 µM,-30%
same,growth inhibition,[2]; at 3.7 µM,-24%
same,growth inhibition,[2]; at 11.0 µM,-12%
same,growth inhibition,[2]; at 33.0 µM,52%
same,growth inhibition,[2]; at 100.0 µM,93% (active)
same,growth inhibition,[3]; at 1.2 µM,-31%
same,growth inhibition,[3]; at 3.7 µM,-15%
same,growth inhibition,[3]; at 11.0 µM,-16%
same,growth inhibition,[3]; at 33.0 µM,27%
same,growth inhibition,[3]; at 100.0 µM,70% (active)
same,growth inhibition,[16]; at 1.2 µM,-4%
same,growth inhibition,[16]; at 3.7 µM,4%
same,growth inhibition,[16]; at 11.0 µM,9%
same,growth inhibition,[16]; at 33.0 µM,40%
same,growth inhibition,[16]; at 100.0 µM,94% (active)
same,growth inhibition,[4]; at 1.2 µM,-2%
same,growth inhibition,[4]; at 3.7 µM,8%
same,growth inhibition,[4]; [17],55%
same,growth inhibition,[4]; at 11.0 µM,8%
same,growth inhibition,[4]; at 33.0 µM,62%
same,growth inhibition,[4]; [18],53%
same,growth inhibition,[4]; at 50.0 µM,81.4% (active)
same,growth inhibition,[4]; at 100.0 µM,91% (active)
same,growth inhibition,[5]; at 1.2 µM,-21%
same,growth inhibition,[5]; at 3.7 µM,-16%
same,growth inhibition,[5]; [17],63%
same,growth inhibition,[5]; at 11.0 µM,-4%
same,growth inhibition,[5]; at 33.0 µM,55%
same,growth inhibition,[5]; [18],48%
same,growth inhibition,[5]; at 50.0 µM,79.3% (active)
same,growth inhibition,[5]; at 100.0 µM,93% (active)
same,growth inhibition,[7]; [17],-4%
same,growth inhibition,[7]; [18],93% (active)
same,growth inhibition,[7]; at 50.0 µM,83.7% (active)
same,growth inhibition,[8]; at 1.2 µM,-2%
same,growth inhibition,[8]; at 3.7 µM,-9%
same,growth inhibition,[8]; at 11.0 µM,22%
same,growth inhibition,[8]; at 33.0 µM,45%
same,growth inhibition,[8]; at 100.0 µM,90% (active)
same,growth inhibition,[9]; [17],48%
same,growth inhibition,[9]; [18],94% (active)
same,growth inhibition,[9]; at 50.0 µM,77.2% (active)
same,growth inhibition,[10]; at 1.2 µM,7%
same,growth inhibition,[10]; at 3.7 µM,11%
same,growth inhibition,[10]; [17],45%
same,growth inhibition,[10]; at 11.0 µM,8%
same,growth inhibition,[10]; at 33.0 µM,49%
same,growth inhibition,[10]; [18],91% (active)
same,growth inhibition,[10]; at 50.0 µM,83% (active)
same,growth inhibition,[10]; at 100.0 µM,92% (active)
same,growth inhibition,[11]; at 1.2 µM,-31%
same,growth inhibition,[11]; at 3.7 µM,-20%
same,growth inhibition,[11]; at 11.0 µM,-14%
same,growth inhibition,[11]; at 33.0 µM,30%
same,growth inhibition,[11]; at 100.0 µM,94% (active)
same,growth inhibition,[13]; at 1.2 µM,-50%
same,growth inhibition,[13]; at 3.7 µM,-42%
same,growth inhibition,[13]; at 11.0 µM,-17%
same,growth inhibition,[13]; at 33.0 µM,43%
same,growth inhibition,[13]; at 100.0 µM,89% (active)
same,growth inhibition,[14]; [17],40%
same,growth inhibition,[14]; [18],48%
same,growth inhibition,[14]; at 50.0 µM,82% (active)
